# Rows were chosen to be rich in hits. Some 6.5% of all compounds tested hit in one or more screens of this group.
# TGFb SMAD3 inh = TGF-b pathway inhibition; 1.2% of 410,000 active; HepG2 CAGA-GFP TGF-b/SMAD3 reporter, GFP fluorescence, 18 h; TGF-beta stimulated, 500 pg/mL final; Potency, µM (top dose mostly 46.1 µM), most hits filed as inhibitors; AID 588855; further: nearly all actives have a fitted effect of over 65% in size
#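 GFP signal (ex488/em500-530) from TGF-beta-stimulated HEPG2 CAGA-GFP cells, 500 pg/mL final, 18 h at 37 degrees C in DMEM plus 1% FBS, normalized to unstimulated and DMSO-stimulated controls.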
# HT1080-NT tox = kills 2HG-producing HT-1080-NT fibrosarcoma cells; 1.6% of 360,000 active; HT-1080-NT fibrosarcoma viability, CellTiter-Glo ATP luminescence, 48 h; Potency, µM (top dose mostly 46.1 µM), most hits filed as cytotoxic; AID 686970;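 further: NT is the 2HG producing partner of a matched IDH1 knockdown line; nearly all actives have a fitted effect of over 55% in size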
#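 Toxicity toward the 2HG-producing NT line was scored as %Activity, normalised to DMSO and no-cell wells, from CellTiter-Glo luminescence after 48 hours' treatment.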
# Giardia killer = kills Giardia lamblia | activity change, % at 7.66 µM, hits read low | 0.15% of 340,000 active | Giardia lamblia trophozoite viability | AID 540267; in the data active means activity change below about -80%; inconclusive means between about -30% and that limit;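 further: parasites exposed to compound for two days anaerobically before the ATP read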
#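 Giardia trophozoites, 100 cells per well, were exposed to compounds for 48 hrs at 37 deg C under anaerobic conditions; viability was then read as ATP content by bioluminescence after 15-30 min at room temperature.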
# HepG2 viability = counter-screen for TGF-b inhibitors: cytotoxicity in HepG2 cells; HepG2 CAGA-GFP viability, ATP luminescence, 18 h; Potency, µM (series often up to 46.1 µM), hits mostly cytotoxic; 0.76% of 410,000 active; AID 588856
#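 HepG2 CAGA-GFP cells (1000/well, DMEM with 1% FBS) received compound, then TGF-beta at 500 pg/mL final, and were incubated 18 hours at 37 degrees C. Viability was read by CellTiter-Glo luminescence. Media-only wells were set as complete cell-killing and DMSO as no toxicity.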
# HT1080 IDH1KD tx = HT-1080 IDH1 knockdown cell toxicity (counter line); HT-1080 IDH1 knockdown viability, ATP luminescence, 48 h; Potency, µM (titrated, usually from 46.1 µM), usual class: cytotoxic; 2% of 360,000 active; AID 686971
#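 CellTiter-Glo luminescence after 48 h compound exposure at 37 degrees C of IDH1-knockdown HT-1080 cells in 5% FBS RPMI. %Activity scaled between DMSO wells and cell-free media wells, with curves fitted and assigned curve classes.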
# IL1B secr inh = inflammasome signaling inhibition, IL-1 beta readout; activity change, % at 57.5 µM; 4.7% of 360,000 active; THP-1 LPS/ATP IL-1B secretion, AlphaLISA, 16 h; stronger effect = lower value; in the data active means activity change below about -50%; inconclusive means mostly about -30% to -49%
#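 Secreted IL-1B measured by AlphaLISA bead assay after 16 h compound exposure of THP-1 cells; compounds (final up to 57.5 uM) added 1 h before LPS (250 ng/mL) and ATP (1.25 mM) stimulation; lower signal means less secretion.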
# A number is an active result; 0 = inactive; ? = inconclusive; - = not tested or not shown. Unless noted, the call rests on the fitted dose curve; in most records, active means well fitted curve in the direction sought with a large enough effect; inconclusive means small, poorly fitted or top-dose-only effect, or another doubt; inactive means no such curve, though single readings can be large; an effect the other way counts as inactive or inconclusive.
SMILES,TGFb SMAD3 inh,HT1080-NT tox,Giardia killer,HepG2 viability,HT1080 IDH1KD tx,IL1B secr inh
CCc1nc2c(OCc3ccc(Cl)cc3)cccn2c1N(C)C(=O)c1ccco1,?,?,-,0,?,-62.5
CCc1ccc(C2=NN(CCC(=O)NC(C)c3ccc4c(c3)OCCO4)C(=O)CC2)cc1 (stereo not given),0,0,0,0,0,0
Cc1ccc(-c2nnc(Nc3ccc(Br)cc3)c3ccccc23)cc1S(=O)(=O)N1CCOCC1,?,-,-,0,-,-
COc1ccc(C)c2sc(N(CCCN(C)C)C(=O)CS(=O)(=O)c3ccc(F)cc3)nc12,0,18µM,0,0,0,?
COc1ccc(S(=O)(=O)N2c3ccccc3OCC2C)cc1 (stereo not given),?,0.651µM,0,0,0.651µM,0
N=c1oc2cc(O)ccc2cc1C(=O)Nc1ccc(Br)cc1,0,?,0,0,?,-89.9
O=C(Nc1cccc(S(=O)(=O)NC2=NCCC2)c1)C1CCC1,0,0,0,0,0,0
O=C1ON=C(c2ccccc2)/C1=C/c1ccccc1,0,0,0,0,0,-75
Cc1ccc2nc(NC(=O)CSc3nnc(C)c(=O)n3N)sc2c1,0,0,0,0,0,0
Cc1nn(CC(=O)c2ccc(Br)s2)c(C)c1[N+](=O)[O-],0,0,0,0,0,0
O=c1oc(Cl)c(Cl)c2ccccc12,0,0,0,0,0,-70
Cc1ccc(S(=O)(=O)/C(C#N)=C/c2c(N3CCN(C)CC3)nc3ccccn3c2=O)cc1,0,0,0,0,0,0
CN(C)CCCN(C(=O)c1ccc(C(=O)c2ccccc2)cc1)c1nc2cc3c(cc2s1)OCCO3,14µM,?,0,0,?,-64
Cc1oc(-c2ccccc2F)nc1Cn1c(SCc2cccc(Cl)c2)nc2ccncc21,18µM,-,-,0,-,-
Cc1ccc(-n2c(SCc3ccccc3C)nc3[nH]ncc3c2=O)cc1C,?,-,-,0,-,-
CCOC(=O)COc1ccc2c(c1)C(=O)CC(C)(C)O2,0,0,0,0,0,0
OC[C@@H]1CN(Cc2ccc(-c3ccccc3)cc2)C[C@H](n2cnc3c(NCc4ccncc4)ncnc32)O1,?,?,-,0,23µM,0
CC(=O)OCC1OC(n2ccc3ccccc32)C(OC(C)=O)C(OC(C)=O)C1OC(C)=O (stereo not given),?,0,0,0,0,0
CCCCCn1c(=O)[nH]c2cc(C(=O)NC3CCN(Cc4ccccc4)CC3)ccc2c1=O,0,0,0,0,0,0
O=C(Nc1cnn(C23CC4CC(CC(C4)C2)C3)c1)c1cnn2c(C(F)(F)F)cc(-c3ccco3)nc12,0,0,0,0,0,-80
O=c1cc(-c2ccco2)oc2c1ccc1ccccc12,0,0,0,0,0,0
CNc1nc(OCC(F)(F)F)nc(OCC(F)(F)F)n1,0,0,?,0,0,0
COc1cc2sc(-c3ccccc3OC)c(-c3ccc(OCCN4CCCCC4)cc3)c2cc1OC,?,?,0,16µM,?,0
Cc1cc(F)cc(-c2cc(C(=O)NCc3ccccn3)[nH]n2)c1,0,?,-,0,0,-86.1
CCCCCOP(=O)(c1ccccc1)c1ccccc1,0,0,0,0,0,?
SMILES,TGFb SMAD3 inh,HT1080-NT tox,Giardia killer,HepG2 viability,HT1080 IDH1KD tx,IL1B secr inh
Cn1c(CCc2nc3ccccc3[nH]2)nnc1SCC#N,0,0,0,0,0,0
CCn1c(C)nc2cc(NC(=O)Nc3cccc(C(C)=O)c3)ccc21,0,0,?,0,0,0
Cc1ccc(C2=N/C(=C\N3CCCCC3)C(=O)O2)cc1,0,0,0,0,0,-63
Cc1ccc(C(=O)N/C(=C\c2ccc(-c3ccc(Br)cc3)o2)C(=O)NCCCN(C)C)cc1,7.1µM,?,0,4.5µM,23µM,-77
O=C(CCc1ccc(F)c(F)c1)NC1CCCN(Cc2ccc(Cl)cc2)C1 (stereo not given),0,0,0,0,0,-78.4
CC[n+]1c(/C=C/Nc2ccccc2)sc2ccccc21,0,0,0,0,0,-102
Cc1sc2nc(C3CC3)nc(N3CCN(C(=O)c4ccc(F)cc4)CC3)c2c1C,?,?,0,0,?,-60
CCOC(=O)c1ccc(NC(=O)Cn2ncc(Cl)c(Cl)c2=O)cc1,?,16µM,0,16µM,4.6µM,-100
CCn1ncc(Br)c1C(=O)Nc1ccc(C(C)C)cc1,0,0,0,0,0,-85
COc1ccc(/C=N/NC(=O)c2ccncc2)cc1CN1CCOCC1,0,0,0,0,0,-
COc1cccc(/C=N/NC(=O)C(=O)NCc2ccco2)c1O,0,8.9µM,0,0,7.1µM,0
O=C(O)c1cccc(NS(=O)(=O)c2ccc3c4c(cccc24)C(=O)N3)c1,0,0,0,0,0,0
CC(C)CC(=O)NC(NC(=S)Nc1sc2c(c1C#N)CCCC2)C(Cl)(Cl)Cl (stereo not given),16µM,?,0,0,?,0
Cc1ccc(S(=O)(=O)N2CCCCC2)cc1NC(=O)CNC(C)c1ccc(Cl)c(Cl)c1 (stereo not given),?,?,0,0,0,-63
O=C(NC1CC1)C1CCN(S(=O)(=O)c2ccc(Cl)c([N+](=O)[O-])c2)CC1,?,?,0,0,?,-97
OCCCNc1nc(-c2ccc(Cl)cc2)nnc1-c1ccc(Br)cc1,0,?,0,0,?,-78
Cc1ccc(C(C)C)c(OCC(=O)Nc2ccccc2N2CCN(C)CC2)c1,?,?,0,0,?,-59
COc1ccc2cc3cc(C(=O)NCCCN4CCOCC4)oc3nc2c1,0,0,0,0,0,0
CCn1c(SCC(=O)NCc2ccc3c(c2)OCO3)nnc1-c1cccs1,0,0,0,0,0,0
O=C(N/N=C/c1ccc([N+](=O)[O-])o1)c1cn(-c2ccccc2)nc1-c1ccc(Cl)cc1,0,0,-89.8,0,0,0
CCOc1cc(N2CCOCC2)c(OCC)cc1NC(=O)c1ccc(NC(C)=O)cc1,0,0,0,0,0,0
Cc1cccc(OC(=O)c2snnc2C)c1,0,-,-,0,-,-
CC(C)(C)NC(=O)C(c1ccncc1)n1c(-c2ccc(C(F)(F)F)cc2)nc2ccccc21 (stereo not given),-,?,-,-,21µM,0

# From PubChem
